Source: the supplement of paper PMC4466236
Over roughly 33,000 sequences, “E-score (dimensionless, -0.5 to 0.5)” has its median near -0.058; the highest 2% begin near 0.35. The entries come from a sample that favours the highest values as a whole.

tested on: MvaT; test: PBM 8-mer E-score (mean of HK and ME arrays) (E-score (dimensionless, -0.5 to 0.5)); higher = stronger relative binding preference
In short: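 Reported values are rank-based E-scores, taken as the mean of two universal arrays and parsed with a custom script. Each 8-mer score falls between -0.5 and 0.5. The arrays, ME and HK, were double-stranded 60-mers with a constant 25-mer primer region and a variable 35-mer region covering all 8-mers. They were probed, by an earlier protocol, with full-length P. aeruginosa MvaT carrying an N-terminal glutathione S-transferase fusion.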

Sequence | PBM 8-mer E-score
AATTAACA | 0.333
CTTTGAAA | 0.141
GTTTAAGA | 0.246
ATAACTGG | 0.213
AAAGTATC | 0.211
ATTATACC | 0.337
ATTACTTA | 0.334
AATTTAAT | 0.431
AATGTTAA | 0.387
GATAACGA | 0.0582
AATATCTG | 0.207
AAAAGAGA | 0.103
GTATTACA | 0.224
GTATACGA | 0.184
CGCGGTGA | -0.142
ATTATTGG | 0.293
CTTATTGC | 0.178
ATAATGTA | 0.401
ACAGGTCG | -0.216
AAATATGG | 0.278
GACGCTGC | -0.183
ATAATTCG | 0.228
AACCACCG | -0.0371
CTGATTAA | 0.278
AGACCTCG | -0.132

Sequence | PBM 8-mer E-score
AGTATTAT | 0.42
GACCCAGC | -0.26
ATACACAA | 0.154
TCACCTCA | -0.163
CGTATACA | 0.17
AGAGGCTG | -0.304
CCTCACCC | -0.165
CTATTTCA | 0.00869
ATCCCTTC | -0.172
ACGTATTG | 0.183
AATAAATC | 0.319
ATATGCCA | 0.181
GCTTTAAA | 0.249
GTGCAAAC | 0.0651
CAACCCTG | -0.133
ATATTTGA | 0.363
TCTAATAA | 0.332
CAGTATTA | 0.289
GAATTAGA | 0.106
ATCTTTAG | 0.14
ACATAATG | 0.302
CATATTAA | 0.418
GTTTAATA | 0.407
CCAACCGA | -0.0134
ACTGGAAT | 0.118

Sequence | PBM 8-mer E-score
AGAGGTCA | -0.266
CCTTAAAA | 0.0816
CAATAATG | 0.322
ATACATAT | 0.394
AACCTTAC | -0.0526
GAATGGCA | -0.00364
CAGCTTAG | -0.203
AGTTTAAC | 0.244
AGTGTCTC | -0.00692
ATAAGTTC | 0.368
GAGTTATA | 0.369
GTTTATCA | 0.19
AATACATG | 0.224
AGTATTTA | 0.33
TAGTTAGA | 0.178
CCAGGTCA | -0.141
CAAAGTAA | 0.216
GAGTTATC | 0.0914
AAGTTTAC | 0.157
AAGAGCTT | -0.115
CTAGTTTA | 0.306
AAGTTGTC | 0.168
GTGTTATA | 0.32
CAATAACA | 0.283
GATTATCA | 0.193

Sequence | PBM 8-mer E-score
CATTAATG | 0.34
ATGTCAGC | -0.039
AATATGTC | 0.233
GAACATTA | 0.276
CTATATCA | 0.16
GTATTAAC | 0.39
GTAGTGCA | -0.115
TAAGTTCA | 0.353
ATCATTAA | 0.259
AGATCGCG | -0.153
CATTTAAA | 0.386
ATATATTC | 0.454
GTAGGCAA | -0.171
AACAATAT | 0.362
CAGGATGG | -0.189
CAGAGCCC | -0.374
CCAATATC | 0.194
TAATACAA | 0.397
CACGCTCG | -0.168
GATTTTAA | 0.248
GAAACGGA | -0.164
AACTAGGA | 0.0115
CGCACCCG | -0.242
GAAGTTCA | 0.16
ATCAATTA | 0.319

Sequence | PBM 8-mer E-score
CGTAGGTA | -0.029
AACTTTCA | 0.351
AAGAAACT | 0.186
AAACAAGA | 0.166
CCTGGGTC | -0.264
AACCTGGA | -0.275
CGACCCAA | -0.0201
CCATGTAA | 0.171
AATATTAG | 0.394
AATCTTGT | 0.0955
CGGGAGAG | -0.265
CATTGTAC | 0.151
AAAGTTGT | 0.264
CAAATATC | 0.233
CTTCATTA | 0.338
AATAAAAC | 0.341
CATTGTTA | 0.157
GCAAAATA | 0.198
AATTCACA | 0.206
TAATTCAA | 0.346
AACAATAG | 0.294
ACAATTAG | 0.315
GAATAAGA | 0.201
CCTATCTC | 0.0122
AGTTAACT | 0.377

Sequence | PBM 8-mer E-score
CATATACC | 0.166
ACCAGACG | -0.141
AGCGGTGG | -0.209
AACCTACC | -0.156
CTATACTA | 0.156
AATTTAAG | 0.271
AGGCCATC | -0.264
TATTACAA | 0.351
CGTCCCCC | -0.209
CATAAATC | 0.163
ATACATTA | 0.39
TAGTTAAA | 0.273
AATAATAG | 0.402
TATATGAA | 0.382
AAAGTGAT | 0.155
ACATTTTG | 0.0944
ATTTTATG | 0.234
CTATTAGA | 0.208
GCAATACA | 0.0621
AGTAATTC | 0.144
ATTTAACA | 0.376
AAAATTAC | 0.149
AAATACTG | 0.244
GCCCGCGC | -0.262
GGCAATAA | 0.228

Sequence | PBM 8-mer E-score
ACTACTTA | 0.377
ATGTTGGA | 0.125
ATGTAAAA | 0.247
GCCCCACC | -0.292
TTGTTAAA | 0.346
ATAATACG | 0.354
AACTTATG | 0.372
GCCGAGAA | -0.0283
GTTGCATA | 0.0505
CTCATAAC | -0.0784
AGTATAAG | 0.272
ATATAAAA | 0.431
ATATACTA | 0.422
ATAGTAAC | 0.271
AACAATAA | 0.422
CCCATCGG | -0.267
AAATGTAA | 0.373
GCGCGTAC | -0.156
ACTCCTGA | -0.0172
AGTTAAAC | 0.242
CCTATATA | 0.35
ACAGGAAC | -0.0162
GAGGGGAC | -0.373
